Shown are actives, neighbours in structure and some others; about 4.1% of the full set was active somewhere.
MazEF act = activators of E. coli MazEF toxin-antitoxin RNase. activation, % at 20 µM. P0AE70. FAM/BHQ RNA-DNA oligo cleavage fluorescence, 5 h. AID 504720. 350,000 compounds, 0.32% hits; in the data active = activation above about 50%
Target sequence (P0AE70 whole entry, looked up): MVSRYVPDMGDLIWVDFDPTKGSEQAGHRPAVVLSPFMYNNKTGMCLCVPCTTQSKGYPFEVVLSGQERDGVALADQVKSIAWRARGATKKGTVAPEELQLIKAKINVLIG
BoNT-F LC inh = BoNT F light chain protease inhibition; 360,000 compounds, 0.22% hits; Multiplex microsphere protease cleavage assay, flow cytometry; inhibition, % at 10 µM; in the data active = inhibition above about 35%, passing the limit was not always enough; inconclusive = no clear call, values can overlap the other calls
Bead autofluor = compound fluorescence in toxin protease inhibitor counterscreen; AID 624483; compound autofluorescence counterscreen, microsphere flow cytometry; hits give high values; 360,000 compounds, 3.1% hits; fluorescence intensity (no concentration beside the values); in the data active = fluorescence intensity above about 16000; inconclusive = no clear call, values can overlap the other calls
Anthrax LF inh2 = anthrax lethal factor protease inhibition; multiplex microsphere protease cleavage assay, LF; inhibition, % at 10 µM; P15917; 360,000 compounds, 0.12% hits
VHR inh abs = DUSP3 (human) phosphatase inhibition. 290,000 compounds, 0.52% hits. P51452. inhibition, % at 13.3 µM. AID 1654. recombinant VHR phosphatase, pNPP absorbance; in the data active = inhibition above about 50%
Target sequence (P51452 whole entry, looked up): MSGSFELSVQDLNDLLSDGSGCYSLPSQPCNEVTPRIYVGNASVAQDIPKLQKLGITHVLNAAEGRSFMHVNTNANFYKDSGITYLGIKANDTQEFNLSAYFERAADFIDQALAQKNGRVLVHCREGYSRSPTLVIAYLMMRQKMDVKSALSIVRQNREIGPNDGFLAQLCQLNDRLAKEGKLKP
BoNT-A LC inh2 = inhibitors of Botulinum neurotoxin A light chain protease; inhibition, % at 10 µM; 360,000 compounds, 0.17% hits; multiplex microsphere protease substrate cleavage, flow cytometry; AID 588499
Each line names hits and unclear results; the compound was inactive in the other large screens; ! = not active in a repeat. Cut-off read from the data, not from the text of the source, unless noted: active = inhibition above about 30%; inconclusive = no clear call, values can overlap the other calls; inactive = below that.

CNC(=O)COC(=O)c1nc(-n2nc(C)cc2C)ccc1Cl	Bead autofluor 24164
COc1ccc(-c2c(NC(=O)CC(C)C)n(C)c3ccccc3c2=O)cc1OC	Anthrax LF inh2 33
COc1ccc(C(=O)NN)cc1COc1ccc(Br)cc1	Bead autofluor 19591
Cc1ccc([C@@H]2CC(=O)[C@@H]3CN(S(=O)(=O)c4ccc(C)cc4)[C@H](c4ccc(Cl)cc4)C[C@@H]3N2S(=O)(=O)c2ccc(Cl)cc2)cc1	none (no result: VHR inh abs)
CCOC(=O)c1ccc(NC(=O)C2(c3ccc(OC)cc3)CCCC2)cc1	none
CC(C)(C)c1ccc(C(=O)c2c[nH]c(C(=O)NCCCn3ccnc3)c2)cc1	Bead autofluor 24832, BoNT-A LC inh2 inconclusive
COc1ccc(NC(=O)COC(=O)c2ccc(OCc3c(C)noc3C)cc2)cc1OC	Bead autofluor 21341
O=C(CCCCn1c(=O)c2ccccc2n(CC(=O)NC2CCCC2)c1=O)NC1CCCC1	none
COc1ccc(C(=O)NCc2ccc(N3CCN(C(=O)OC(C)(C)C)CC3)cc2)cc1	Bead autofluor 22812
CCOc1ccc(/C=C/C(=O)Oc2ccccc2)cc1	VHR inh abs 52.0
Cc1cc(C)c2c(=O)[nH]c(SCC(=O)N3CCCCC3)nc2n1	Bead autofluor 21909
O=c1c(O)c(-c2ccc(O)c(O)c2)oc2cc(O)ccc12	MazEF act 58 (no result: VHR inh abs)
Cc1cccc(OC(=O)CN2C(=O)C3C4CCC(C4)C3C2=O)c1C (stereo not drawn)	Bead autofluor 23771
CCN1C(=O)/C(=C/N2CCc3ccccc3C2)SC1=S	BoNT-F LC inh inconclusive, Bead autofluor 16177
COc1ccc(-n2c(C)nn(C)c2=O)cc1	none
COc1ccc(C(=O)Nc2ccccc2C(=O)N(Cc2ccco2)C(C(N)=O)C(C)C)cc1 (stereo not drawn)	Bead autofluor 22943
O=C(Nc1ccc(F)cc1F)c1cccc(C(=O)Nc2ccc(F)cc2F)n1	none
O=C1CCCC/C1=C\Nc1ccc(S(=O)(=O)Nc2cnc3ccccc3n2)cc1	none
O=C(NCC1CCCN1S(=O)(=O)c1cccs1)c1ccccc1F (stereo not drawn)	Bead autofluor inconclusive (no result: VHR inh abs)
CCOC(=O)C1=C(O)c2ccccc2C(=O)/C1=C\c1ccc(CC)cc1	Bead autofluor 21598
Cc1cc(SCc2cccc(C(F)(F)F)c2)nc(=O)[nH]1	none
CC(=O)Nc1ccc(NC(=O)CCCSc2nc3ccccc3s2)cc1	none
Cc1cccc(-n2[nH]c(C)c(C=Nc3ccc4[nH]c(=O)[nH]c4c3)c2=O)c1	MazEF act 154
COc1ccccc1NCC(=O)N/N=C(\C)c1ccc(Br)s1	none
CCC(C)N(CC(=O)NCc1ccc(OC)cc1)C(=O)c1csnn1 (stereo not drawn)	Bead autofluor 16830, BoNT-A LC inh2 inconclusive
O=C(CCCOc1ccccc1)N1CCN(C(=O)c2ccco2)CC1	Bead autofluor 23020
NC(=O)C1CCN(C(=O)C(=O)c2cn(CC(=O)N3CCCCCC3)c3ccccc23)CC1	Anthrax LF inh2 39, BoNT-A LC inh2 39
COc1ccc(S(=O)(=O)N[C@@H](CSCc2ccccc2)C(=O)O)cc1	none
O=C(CCSCc1ccccc1Cl)N1CCN(c2cccc(Cl)c2)CC1	Bead autofluor 22753
Cc1ccc(S(=O)(=O)c2nc(-c3ccccc3)oc2NCc2cccnc2)cc1	none
COc1ccc(-c2cc3nc(C)c(CCC(=O)NCc4ccco4)c(C)n3n2)c(OC)c1	Bead autofluor 20470
CCN(CC)C(=O)c1sc2nc(-c3cccs3)cc(-c3cccs3)c2c1N	none
Cc1ccc(Oc2ccc(NC(=O)c3ccco3)cc2)cc1	Bead autofluor 16687
COc1cc(C2C(=O)N(C3CCCC3)CC(=O)N2Cc2ccco2)ccc1OC(C)C (stereo not drawn)	Bead autofluor 21363
Cn1nc(C(F)(F)F)c(/C=N/OC(=O)c2ccccc2)c1SCc1ccc(Cl)cc1	Bead autofluor 21079
O=C(NCc1ccc2c(c1)OCO2)c1ccc(-n2cnnn2)cc1	Bead autofluor 16294, BoNT-A LC inh2 inconclusive
NC(N)=NS(=O)(=O)c1ccc(NC(=S)NC(=O)c2ccc(Br)cc2)cc1	MazEF act 59
CC1CCC(NC(=O)c2cc(S(=O)(=O)N(C)C)ccc2N2CCCC2)CC1 (stereo not drawn)	none (no result: VHR inh abs)
Cc1ccc(NC(=O)COC(=O)c2ccco2)cc1S(=O)(=O)N1CCCCC1	none (no result: VHR inh abs)
Cc1cc(C)cc(N(C(=O)c2csnn2)C(C(=O)NC2CCCC2)c2cccnc2)c1 (stereo not drawn)	none
O=C(COC(=O)c1ccc(O)cc1O)Nc1cccc2ccccc12	none (no result: VHR inh abs)
Cc1onc(-c2ccccc2Cl)c1C(=O)Nc1cccnc1	Bead autofluor 20230
CCOC(=O)C1C(=O)NC(N2CCN(c3ccccc3)CC2)=NC1c1ccccc1 (stereo not drawn)	Bead autofluor 23474
N#CC1C(=O)NC(=O)C(C#N)C12CCCC(C(F)(F)F)C2 (stereo not drawn)	none (no result: VHR inh abs)
COc1cccc(C(=O)N(Cc2nc(-c3ccc(C)cc3)no2)C(C)C)c1	Bead autofluor 23492, BoNT-A LC inh2 inconclusive
COc1ccc(NS(=O)(=O)c2cccc(C(=O)N3CCN(C/C=C/c4ccccc4)CC3)c2)cc1	none (no result: VHR inh abs)
CC1(C)CC(=O)C=C(NNC(=O)c2cccnc2)C1	Anthrax LF inh2 inconclusive
CCOC(=O)C1=C2NC(=O)c3ccccc3N2C(=O)C1	MazEF act 132
CC(C)C(=O)Nc1nnc(CCN2CCOCC2)s1	VHR inh abs 51.2
COC(=O)c1c(-c2ccccc2)csc1N	Bead autofluor inconclusive
COc1cccc(Cn2c3ccc(NC(=O)CCc4ccc(F)cc4)cc3c(=O)n2C)c1	none (no result: MazEF act, VHR inh abs)
Cc1cc(Cl)c(OCCN2C(=O)NC(C)(C)C2=O)c(Br)c1	Bead autofluor 20599
Cc1cccc(NC(=O)CSc2nnc(-c3ccncc3)n2CC2CCCO2)c1 (stereo not drawn)	none
O=C(O)c1cn(-c2ccccc2)nc1-c1ccncc1	none
C=CCN1C(=O)C(C)(C)Nc2ccccc21	Bead autofluor 20000, BoNT-A LC inh2 inconclusive
C=CCNC(=O)CCCc1ccccc1	Bead autofluor 23759
Cc1cc(C(=O)CN2C(=O)C(=O)N(Cc3ccco3)C2=O)c(C)n1CCc1ccc(F)cc1	none (no result: VHR inh abs)
CCN1CCN(C(=O)C(=O)c2cn(CC(=O)N3CCCCCC3)c3ccccc23)CC1	none
O=C(NCCCN1CCc2ccccc2C1)Nc1ccc(Cl)cc1	Bead autofluor 22133
CC(C)C[C@H](NC(=O)CCCn1nnc2ccccc2c1=O)C(=O)O	none
COc1cc(NC(=O)c2ccco2)c(OC)cc1NC(=O)CSc1nnc(-c2cccs2)n1C	Bead autofluor 22652
COc1ccc(NC(=O)CCNS(=O)(=O)c2cc(Br)cnc2N)c(OC)c1	none
CCCCCC(=O)N1CCN(CCN=CC2=C(O)CC(c3cccs3)CC2=O)CC1 (stereo not drawn)	Bead autofluor 19021!
Cc1ccc(-c2nc3cc(NC(=O)C(C)C)ccc3o2)cc1C	Bead autofluor 24088
COc1ccc(C2=NO[C@@H]3C(=O)N(C4CCCCC4)C(=O)[C@H]23)cc1OC	Bead autofluor 22002
COc1ccc(OC)c(N(CC(=O)N2CCC(C)CC2)S(=O)(=O)c2ccccc2)c1	Bead autofluor 20367, BoNT-A LC inh2 inconclusive
Cc1ccc(-c2cc(=O)[nH][nH]2)c(C)c1	Bead autofluor 22424
Cc1ccc(S(=O)(=O)N2CCC(C(=O)NCCN3CCCCCC3)CC2)cc1	Bead autofluor 18618, BoNT-A LC inh2 inconclusive

Compound activity: PubChem, several laboratories
